Our source for the phenotypic severity score and drug effect values is the supplement of paper PMC6805474.

Unmarked numbers belong to inactive results.

The subject of assay [1] is Schistosoma mansoni schistosomula (NMRI). The experiment in a line: phenotypic severity score (0-4); higher = more antischistosomal effect, active = 2 or more. The note with it: 10 µM.
In assay [2] the test system is Schistosoma mansoni schistosomula (Liberian). The experiment in a line: drug effect (1 - score/DMSO control score) (fraction); higher = more antischistosomal effect, active = 0.5 or more; extreme values may be limits of the assay. The following applies: 10 µM. The method, boiled down: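 Schistosomula of the Liberian strain of Schistosoma mansoni were mechanically transformed from cercariae, pre-incubated for at least 12 h, and placed at 50 per well in flat-bottom 96-well plates with Medium 199 containing 5% FCS. Compounds were tested in duplicate at 10 µM at 37 °C and 5% CO2, alongside wells holding 0.1% DMSO. Parasites were scored visually at 10× after 24, 48 and 72 h on a quarter-point scale running from 3 (normal) to 0 (dead). Drug effect came from the mean test-well score relative to the mean DMSO-well score, with negative values set to zero and plates accepted only when the DMSO wells averaged at least 2.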
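For phenotypic severity score (0-4) in this document: visual microscopic scoring of shape, motility and density changes versus 0.5% DMSO solvent controls, one point per descriptor, degeneracy or death scored 4, mean of duplicate wells.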

In the case of `O=C(Nc1nnc(-c2ccc(Cl)cc2)o1)c1cccc(C(F)(F)F)c1`, the phenotypic severity score in assay [1] (24 h) was 0; in assay [1] (48 h) it was 4 (active); in assay [1] (72 h), 4 (active). The drug effect was 0.0909 in assay [2] (24 h), 0.25 in assay [2] (48 h) and 0.945 (active) in assay [2] (72 h).

As for `CCOC(=O)NC(=O)c1ccsc1NC(=O)c1nc2ccccc2s1`, the phenotypic severity score in assay [1] (24 h), in assay [1] (48 h) and in assay [1] (72 h) was 0 in each case. The drug effect was 0.0909 in assay [2] (24 h), 0.2 in assay [2] (48 h) and 0.182 in assay [2] (72 h).

Take `Nc1ncnc2c1c(Cc1cccc3ccccc13)nn2CC1CCNCC1`: the phenotypic severity score in assay [1] (24 h), in assay [1] (48 h) and in assay [1] (72 h) was 0 in each case. For the same compound, the drug effect in assay [2] (24 h), in assay [2] (48 h) and in assay [2] (72 h) was under 0 throughout.

On to `Cc1ccc(NC(=O)c2cc(S(=O)(=O)NC(C)(C)C)ccc2C)nc1`, for which the phenotypic severity score in assay [1] (24 h), in assay [1] (48 h) and in assay [1] (72 h) was 0 throughout. The drug effect in assay [2] (24 h) was 0.2; in assay [2] (48 h) it was 0.222; in assay [2] (72 h), 0.375.

Take `Oc1c(I)cc(I)c2cccnc12`: the values for the phenotypic severity score in assay [1] (24 h), in assay [1] (48 h) and in assay [1] (72 h) were 2 (active), 1 and 2 (active), respectively. Also, the drug effect in assay [2] (24 h) is 0.1; in assay [2] (48 h), 0.135; in assay [2] (72 h), 0.333.

As to `CCc1ccc([C@@H]2C[C@H](C(F)(F)F)n3ncc(C(=O)NCc4ccc(OC)cc4)c3N2)cc1`, the phenotypic severity score in assay [1] (24 h) is 1; in assay [1] (48 h), 1; in assay [1] (72 h) it was 0. Besides, the drug effect in assay [2] (24 h) was 0.1; in assay [2] (48 h) it was 0.111; in assay [2] (72 h) it was 0.0556.

Take `CC(C)n1ncc2c(C(=O)NCC(c3cccs3)N3CCOCC3)cc(-c3ccccc3)nc21` (stereo not given): the phenotypic severity score was 2 (active) in assay [1] (24 h), 0 in assay [1] (48 h) and 1 in assay [1] (72 h). Further, the results for the drug effect in assay [2] (24 h), in assay [2] (48 h) and in assay [2] (72 h) were 0.273, 0.5 (active) and 0.4, respectively.

With `Cc1ccc(S(=O)(=O)Nc2ccc(CN3CCN(C(=O)c4cccc(C#N)c4)CC3)cc2)cc1`, the phenotypic severity score was 0 in assay [1] (24 h), 1 in assay [1] (48 h) and 1 in assay [1] (72 h). The drug effect is 0.05 in assay [2] (24 h), 0.0556 in assay [2] (48 h) and 0.0625 in assay [2] (72 h).

Consider `O=C(Nc1ccc2c(c1)B(O)OC2)c1ccccc1C(F)(F)F`, for which the phenotypic severity score in assay [1] (24 h), in assay [1] (48 h) and in assay [1] (72 h) was 0 in each case. Moreover, the drug effect was 0.1 in assay [2] (24 h), 0.0556 in assay [2] (48 h) and 0.167 in assay [2] (72 h).

For `COc1ccc(-c2cncc3ccc(C(=O)NCCCn4ccnc4)nc23)cc1`, the phenotypic severity score in assay [1] (24 h) was 1; in assay [1] (48 h), 0; in assay [1] (72 h), 0. The drug effect in assay [2] (24 h) was under 0; in assay [2] (48 h), 0.027; in assay [2] (72 h), 0.0303.

For the compound `CS(=O)(=O)c1ccccc1C(=O)N(Cc1ccccc1)c1ccccc1`, the phenotypic severity score in assay [1] (24 h) is 0; in assay [1] (48 h), 1; in assay [1] (72 h) it was 0. For the same compound, the drug effect in assay [2] (24 h) is 0.182; in assay [2] (48 h), 0.4; in assay [2] (72 h), 0.4.

For `CCc1ccc(S(=O)(=O)Nc2cc(CN3CCN(CCC(C)C)CC3)ccc2C)cc1`, the phenotypic severity score in assay [1] (24 h) is 1; in assay [1] (48 h) it was 2 (active); in assay [1] (72 h), 4 (active). Besides, the drug effect in assay [2] (24 h) was 0.25; in assay [2] (48 h) it was 0.444; in assay [2] (72 h) it was 0.5 (active).

Regarding `Cc1cc(Cl)ccc1NC(=O)CCc1ccc(S(=O)(=O)NCC(C)C)cc1`, the phenotypic severity score in assay [1] (24 h), in assay [1] (48 h) and in assay [1] (72 h) was 0 in each case. Further, the drug effect in assay [2] (24 h) is 0.2; in assay [2] (48 h) it was 0.278; in assay [2] (72 h), 0.375.

As for `CCC(Sc1nc2ccccc2o1)C(=O)Nc1nccs1` (stereo not given), the phenotypic severity score in assay [1] (24 h) is 2 (active); in assay [1] (48 h), 4 (active); in assay [1] (72 h) it was 4 (active). Also, the drug effect in assay [2] (24 h) was 0.182; in assay [2] (48 h), 1 (active); in assay [2] (72 h), 1 (active).

Turning to `O=C(NCc1ccoc1)N1CCN(Cc2ccc3c(c2)OCO3)CC1`, the phenotypic severity score in assay [1] (24 h), in assay [1] (48 h) and in assay [1] (72 h) was 0 throughout. Moreover, the drug effect was 0.136 in assay [2] (24 h), 0.2 in assay [2] (48 h) and 0.182 in assay [2] (72 h).

Regarding `Nc1nccc2ccc(-c3ccc4nccn4c3)cc12`, the phenotypic severity score in assay [1] (24 h), in assay [1] (48 h) and in assay [1] (72 h) was 4 (active) throughout. For the same compound, the results for the drug effect in assay [2] (24 h), in assay [2] (48 h) and in assay [2] (72 h) were 0.568 (active), 0.778 (active) and 0.75 (active), respectively.

On to `CC(C(=O)Nc1ccc2oc(-c3ccncc3)nc2c1)c1ccccc1` (stereo not given), for which the values for the phenotypic severity score in assay [1] (24 h), in assay [1] (48 h) and in assay [1] (72 h) were 1, 0 and 0, respectively. Further, the figures for the drug effect in assay [2] (24 h), in assay [2] (48 h) and in assay [2] (72 h) were 0.182, 0.35 and 0.345, respectively.

As to `CCc1cc(=O)n(C)c(SC(C)C(=O)Nc2ccc(F)cc2)n1` (stereo not given), the phenotypic severity score in assay [1] (24 h) was 0; in assay [1] (48 h) it was 0; in assay [1] (72 h) it was 1. Besides, the values for the drug effect in assay [2] (24 h), in assay [2] (48 h) and in assay [2] (72 h) were 0.135, 0.111 and under 0, respectively.

For the compound `CC(C)=CCC/C(C)=C\CNCCNC1C2CC3CC(C2)CC1C3` (stereo not given), the phenotypic severity score in assay [1] (24 h), in assay [1] (48 h) and in assay [1] (72 h) was 4 (active) throughout. In addition, the drug effect in assay [2] (24 h), in assay [2] (48 h) and in assay [2] (72 h) was 1 (active) each time.

Consider `NS(=O)(=O)c1cccc(-c2ccc3ncc(N4CCOCC4)nc3c2)c1`, for which the phenotypic severity score in assay [1] (24 h), in assay [1] (48 h) and in assay [1] (72 h) was 0 in each case. Besides, the drug effect in assay [2] (24 h) was 0.15; in assay [2] (48 h), 0.189; in assay [2] (72 h), 0.455.
